Assay results reported in PubChem BioAssay AID2125 (NMMLSC, 2009).
Values without a mark were called inactive.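 Rule for the calls: active = combined score above 50, rising as EC50 falls below 10 µM and growth at top dose drops; inactive = the rest.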 Peptide text beside a SMILES is read from it. * marks the point of attachment. Cbz = O=C(OCc1ccccc1)*

Tested on: YE4008
Experiment: yeast strain panel proliferation effects – secondary panel, OD600, 26S proteasome disassembly project, profiling panel (AID 2125)
Settings: S. cerevisiae strain panel, growth OD600, 6-8 h, at 100 µM, stronger effect = lower value

Compound	percent response (growth)
CC(=O)N1C(=O)C(=C2C=C(C)OC(C)=C2)c2ccccc21	56.6%
CC(C)C[C@@H](C=O)NC(=O)[C@H](CC(C)C)NC(=O)[C@H](CC(C)C)NC(=O)OCc1ccccc1 (Cbz-Leu-Leu-Leu-aldehyde)	88.2%
